Measurements reported in PubChem BioAssay (Tox21).
Records with an inconclusive call do not appear. The source made the active and inactive calls. Unless noted, the call rests on the fitted dose curve; in most records, active means well fitted curve in the direction sought with a large enough effect in the repeat runs; inconclusive means weak or mixed curves; inactive means no such curve, though single readings can be large; an effect the other way counts as inactive or inconclusive.

How the values were obtained:
[1] = qHTS assay to identify small molecule antagonists of the estrogen related receptor (ERR) signaling pathway from Tox21 library - cell viability counter screen (AID 1224834); further: nearly all actives have a fitted effect of over 30% in size
Outline: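 ERR reporter cells were plated 6 h before compound addition, then exposed to test compounds in DMSO for 17.5 h at 37 C. Viability was read as CellTiter-Fluor fluorescence after a 30-minute incubation at 37 C.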

[2] = biological target: Luciferin 4-monooxygenase (Photinus pyralis) (UniProt P08659); assay: qHTS assay to identify small molecule inhibitors of firefly luciferase (AID 1224835); further: nearly all actives have a fitted effect of over 25% in size
Outline: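 Inhibition of purified Photinus luciferase is measured by luminescence. Substrate levels (D-luciferin, ATP) sit at their KM values. Each compound is tested in a concentration series.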

[3] = qHTS assay to identify small molecule agonists of the constitutive androstane receptor (CAR) signaling pathway - cell viability counter screen (AID 1224836); further: nearly all actives have a fitted effect of over 45% in size
Outline: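 Double-stable HepG2 hepatoma cells (hCAR plus CYP2B6-2.2kb) are treated for 23 h at 37 C with test compounds in 15-point concentration series. PK11195 at 0.75 uM final is co-added. Cell viability is quantified by CellTiter-Fluor.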

[4] = qHTS assay to identify small molecule antagonists of the constitutive androstane receptor (CAR) signaling pathway - cell viability counter screen (AID 1224837); further: nearly all actives have a fitted effect of over 45% in size
Outline: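 HepG2 cells stably expressing hCAR and a CYP2B6-2.2kb reporter were plated and pre-incubated 4 hr at 37 C/5% CO2, then given compounds at 15 concentrations plus 50 nM CITCO (final). After 23 hr, viability was read by CellTiter-Fluor fluorescence.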

[5] = biological target: Nuclear receptor subfamily 1 group I member 3 (Homo sapiens) (UniProt Q14994); assay: qHTS assay to identify small molecule antagonists of the constitutive androstane receptor (CAR) signaling pathway (AID 1224838); further: nearly all actives have a fitted effect of over 40% in size
Outline: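 HepG2 cells stably co-transfected with hCAR and a CYP2B6-2.2kb luciferase reporter were seeded 4 h before compound addition at 15 concentrations. Cells were stimulated with 50 nM CITCO (final) for 24 h at 37 C; luciferase luminescence was then read.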

[6] = biological target: Nuclear receptor subfamily 1 group I member 3 (Homo sapiens) (UniProt Q14994); assay: qHTS assay to identify small molecule agonists of the constitutive androstane receptor (CAR) signaling pathway (AID 1224839);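 further: HepG2 cells stably carrying human CAR and a CYP2B6 luciferase reporter; nearly all actives have a fitted effect of over 15% in size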
Outline: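 Readout: firefly luciferase luminescence via ONE-Glo. System: HepG2 double-stable for hCAR and CYP2B6-2.2kb. Conditions: 15-point compound titration, PK11195 at 0.75 uM final, 24 h incubation.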

[7] = qHTS assay to identify small molecule antagonists of the estrogen related receptor signaling pathway with the pleiotropic PPARgamma coactivator (PGC) from Tox21 10K library - cell viability counter screen (AID 1224840; active means well fitted cell-killing curve with a large enough effect in the repeat runs, not every such curve was filed as active; further: nearly all actives have a fitted effect of over 40% in size)
Outline: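 PGC/ERR cells were seeded at 2,000 cells/well and left 6 hours at 37 C/5% CO2 before pin-tool addition of compounds in DMSO. After 17.5 hours at 37 C, CellTiter-Fluor was added and fluorescence read 30 minutes later.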

[8] = qHTS assay to identify small molecule antagonists of the estrogen related receptor signaling pathway with the pleiotropic PPARgamma coactivator (PGC) from Tox21 10K library (AID 1224841; call rule not given here; further: actives are mostly falling curves and most rising ones were filed inactive; nearly all actives have a fitted effect of over 50% in size)
Outline: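 PGC/ERR reporter cells were seeded at 2,000 cells/well and held 6 hours at 37 C/5% CO2 before pin-tool addition of compounds in DMSO. After 18 hours at 37 C, One-Glo was added and luminescence read after 30 minutes at room temperature.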

[9] = qHTS assay to identify small molecule agonists of the estrogen related receptor signaling pathway with the pleiotropic PPARgamma coactivator (PGC) from Tox21 10K library (AID 1224842); further: nearly all actives have a fitted effect of over 15% in size
Outline: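 Luminescence from One-Glo (30 min, room temperature) measured after PGC/ERR cells had 18 h at 37 C with pinned compound (23 nL in DMSO). Cells had been seeded at 2,000 per well and pre-incubated 6 h.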

[10] = biological target: Thyrotropin receptor (Homo sapiens) (UniProt P16473); assay: qHTS assay to identify small molecule agonists of the thyroid stimulating hormone receptor (TSHR) signaling pathway (AID 1224843; calls by dose curve; further: nearly all actives have a fitted effect of over 45% in size)
Outline: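 Screening of the Tox21 10K collection used HEK293 cells engineered with TSHR at 800 cells per well. After a 30-min room-temperature compound exposure, HTRF cAMP reagents were added and fluorescence recorded 1 h later.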

[11] = qHTS assay to identify small molecule agonists of the hypoxia (HIF-1) signaling pathway - cell viability counter screen (AID 1224844; calls by dose curve; further: nearly all actives have a fitted effect of over 50% in size)
Outline: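 HRE-bla ME-180 cells in medium with 0.5% dialyzed FBS were preincubated 5 hrs at 37C, exposed to compounds for 17 hrs, then viability was read as CellTiter-Glo luminescence after 30 min at room temperature, in the reporter wells.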

[12] = qHTS assay to identify small molecule agonists of the hypoxia (HIF-1) signaling pathway (AID 1224846; active means well fitted activation curve with a large enough effect in the signal ratio in the repeat runs, not every such curve was filed as active; the % refers to the signal ratio)
Outline: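 HRE-bla ME-180 cells (beta-lactamase reporter under hypoxia response element) were plated at 2,000 cells/well in medium with 0.5% dialyzed FBS, rested 5 hrs, then given compounds in DMSO for 17 hrs at 37C, 5% CO2. Reporter induction was read with CCF4-AM FRET substrate.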

[13] = qHTS assay to identify small molecule agonists of H2AX - cell viability counter screen (AID 1224847; calls by dose curve;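 further: wild-type CHO-K1 cells; top concentration of the series differs between compounds; nearly all actives have a fitted effect of over 30% in size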)
Outline: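 For this counter screen, overnight-attached CHO-K1 cells received test compounds (15 concentrations, 0.76% DMSO final); 3 hr later at 37C, CellTiter-Glo reagent was added and luminescence recorded after 30 min at room temperature.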

[14] = qHTS assay to identify small molecule antagonists of the estrogen related receptor (ERR) signaling pathway from Tox21 library (AID 1224848); further: nearly all actives have a fitted effect of over 50% in size
Outline: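 Antagonist-mode screen of the Tox21 10K library in an NTP-provided ERR reporter cell line; 18 h compound exposure at 37 C, luminescence measured with ONE-Glo.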

[15] = qHTS assay to identify small molecule agonists of the estrogen related receptor (ERR) signaling pathway from Tox21 library (AID 1224849; calls by dose curve; further: nearly all actives have a fitted effect of over 15% in size); conditions: ERR reporter cell line, ONE-Glo luciferase, 18 h; at 92.4 µM (top of the series) unless noted
Outline: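 ERR reporter cell line (NTP) seeded, rested 6 h at 37 C/5% CO2, then pinned with Tox21 compounds in DMSO. After 18 h at 37 C, ONE-Glo luciferase luminescence was read following 30 min at room temperature.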

[16] = qHTS RealTime-Glo MT Cell Viability Assay in HepG2 cells - 24 hour (AID 1224867); further: nearly all actives have a fitted effect of over 50% in size
Outline: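 qHTS, HepG2, 600 cells/well, RealTime-Glo (NanoLuc + prosubstrate) added with cells; 5 h preincubation; DMSO compound addition; 37 C; luminescence at 0/8/16/24/32/40 h.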

[17] = qHTS RealTime-Glo MT Cell Viability Assay in HEK293 cells - 32 hour (AID 1224868)
Outline: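 Assay medium contained NanoLuc luciferase plus cell-permeant prosubstrate, added with HEK293 cells at 600 cells/well. After 5 h at 37 C/5% CO2 compounds were added; plates stayed at 37 C for 40 h with serial luminescence reads.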

[18] = A CellTox Green Cytotoxicity Assay to monitor cytotoxicity in HEK293 cells - 0 hour (AID 1224869); further: nearly all actives have a fitted effect of over 50% in size
Outline: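 HEK293 cells premixed with CellTox Green dye were seeded at 600 cells/well and left 5 h at 37 C/5% CO2 before pin transfer of 23 nL compound in DMSO. Fluorescence from dye bound to dead-cell DNA was read during 40 h treatment.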

[19] = qHTS assay to identify small molecule agonists of H2AX (AID 1224845; active means well fitted activation curve with a large enough effect in the signal ratio in the repeat runs, not every such curve was filed as active; the % refers to the signal ratio)
Outline: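 Phospho-H2AX Ser139 measured by HTRF (ex 320 nm; em 665 and 620 nm) after 24 hr antibody incubation. Compounds, 15 concentrations, 0.76% DMSO, were applied to CHO-K1 cells for 3hr at 37C before lysis.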
On the % scale 0 is the no-effect control and ±100 the full control effect.

Chain of Thyrotropin receptor (Homo sapiens) (P16473 whole entry, looked up): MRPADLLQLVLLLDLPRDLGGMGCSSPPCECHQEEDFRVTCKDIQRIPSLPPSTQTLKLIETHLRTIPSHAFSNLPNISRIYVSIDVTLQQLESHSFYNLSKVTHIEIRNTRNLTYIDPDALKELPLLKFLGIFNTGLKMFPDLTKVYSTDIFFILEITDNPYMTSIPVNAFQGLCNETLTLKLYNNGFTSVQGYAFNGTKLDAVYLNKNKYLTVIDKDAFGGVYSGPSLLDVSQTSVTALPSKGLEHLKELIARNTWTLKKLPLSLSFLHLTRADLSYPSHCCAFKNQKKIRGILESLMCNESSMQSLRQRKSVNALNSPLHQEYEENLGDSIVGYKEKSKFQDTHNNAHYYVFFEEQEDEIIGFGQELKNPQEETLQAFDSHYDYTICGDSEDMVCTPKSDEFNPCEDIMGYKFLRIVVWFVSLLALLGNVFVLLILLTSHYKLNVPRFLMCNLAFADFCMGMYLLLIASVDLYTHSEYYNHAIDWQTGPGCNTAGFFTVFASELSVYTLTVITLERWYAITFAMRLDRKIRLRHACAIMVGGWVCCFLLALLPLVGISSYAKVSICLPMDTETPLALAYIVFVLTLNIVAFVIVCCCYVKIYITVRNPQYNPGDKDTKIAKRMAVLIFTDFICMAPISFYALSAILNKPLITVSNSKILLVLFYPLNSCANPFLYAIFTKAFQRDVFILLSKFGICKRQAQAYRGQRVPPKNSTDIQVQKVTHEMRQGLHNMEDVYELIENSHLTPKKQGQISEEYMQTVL
Chain of Nuclear receptor subfamily 1 group I member 3 (Homo sapiens) (Q14994 whole entry, looked up): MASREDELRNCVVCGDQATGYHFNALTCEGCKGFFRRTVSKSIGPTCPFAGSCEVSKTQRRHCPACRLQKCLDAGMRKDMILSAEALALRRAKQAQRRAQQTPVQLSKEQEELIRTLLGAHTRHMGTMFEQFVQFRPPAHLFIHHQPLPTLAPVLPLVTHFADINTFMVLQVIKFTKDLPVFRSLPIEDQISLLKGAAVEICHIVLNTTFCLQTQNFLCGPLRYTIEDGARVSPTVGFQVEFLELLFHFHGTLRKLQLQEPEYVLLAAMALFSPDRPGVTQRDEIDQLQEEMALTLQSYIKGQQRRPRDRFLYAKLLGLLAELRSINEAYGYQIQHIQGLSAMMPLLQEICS
Chain of Luciferin 4-monooxygenase (Photinus pyralis) (P08659 whole entry, looked up): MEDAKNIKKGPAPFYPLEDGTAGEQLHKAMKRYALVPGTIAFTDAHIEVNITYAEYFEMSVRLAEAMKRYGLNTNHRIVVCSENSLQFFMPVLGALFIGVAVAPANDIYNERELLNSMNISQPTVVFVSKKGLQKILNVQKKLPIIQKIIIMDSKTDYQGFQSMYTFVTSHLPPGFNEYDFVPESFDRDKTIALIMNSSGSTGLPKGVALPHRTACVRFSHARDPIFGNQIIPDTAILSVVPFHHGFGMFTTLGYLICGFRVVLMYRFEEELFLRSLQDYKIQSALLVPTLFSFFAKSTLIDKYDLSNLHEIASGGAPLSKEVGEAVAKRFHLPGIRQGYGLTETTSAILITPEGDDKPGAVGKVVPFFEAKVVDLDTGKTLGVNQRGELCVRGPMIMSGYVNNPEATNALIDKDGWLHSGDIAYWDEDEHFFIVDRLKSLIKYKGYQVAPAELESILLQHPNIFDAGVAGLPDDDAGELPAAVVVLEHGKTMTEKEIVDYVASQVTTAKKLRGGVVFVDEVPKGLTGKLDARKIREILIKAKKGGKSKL

COc1nc(N)nc2c1ncn2[C@@H]1O[C@H](CO)[C@@H](O)[C@@H]1O
inactive: Potency [1] | Potency [2] | Potency [3] | Potency [4] | Potency [5] | Potency [6] | Potency [7] | Potency [8] | outcome [9] | Potency [10] | Potency [11] | outcome [12] | Potency [13] | Potency [14] | activity change, positive = activation [15] 4.89% [at 42.5 µM] | Potency [16] | Potency [17] | Potency [18]

NS(=O)(=O)c1cc(C(=O)O)cc(N2CCCC2)c1Oc1ccccc1
inactive: Potency [1] | Potency [2] | Potency [3] | Potency [4] | Potency [5] | Potency [6] | Potency [7] | Potency [8] | outcome [9] | Potency [10] | Potency [11] | outcome [19] | Potency [13] | Potency [14] | activity change, positive = activation [15] 0.186% [at 42.5 µM] | Potency [16] | Potency [17] | Potency [18]

CC(=O)CC(C)(C)C1CCCCC1
inactive: Potency [1] | Potency [2] | Potency [3] | Potency [4] | Potency [5] | Potency [6] | Potency [7] | Potency [8] | outcome [9] | Potency [11] | outcome [19] | outcome [12] | Potency [13] | Potency [14] | activity change, positive = activation [15] 0.591% | Potency [16] | Potency [17] | Potency [18]

CN(C(=O)c1c(O)c2ccccc2n(C)c1=O)c1ccccc1
inactive: Potency [1] | Potency [2] | Potency [3] | Potency [4] | Potency [5] | Potency [6] | Potency [7] | Potency [8] | outcome [9] | Potency [11] | outcome [19] | outcome [12] | Potency [13] | Potency [14] | activity change, positive = activation [15] 0.397% [at 42.5 µM] | Potency [16] | Potency [17] | Potency [18]

O=C1CCCC(=O)C1
inactive: Potency [1] | Potency [2] | Potency [3] | Potency [4] | Potency [5] | Potency [6] | Potency [7] | Potency [8] | outcome [9] | Potency [11] | outcome [19] | outcome [12] | Potency [13] | Potency [14] | activity change, positive = activation [15] -12.9% | Potency [16] | Potency [17] | Potency [18]

O=C(CCCN1CCN(c2ccccn2)CC1)c1ccc(F)cc1
inactive: Potency [1] | Potency [2] | Potency [3] | Potency [4] | Potency [5] | Potency [6] | Potency [7] | Potency [8] | outcome [9] | Potency [10] | Potency [11] | outcome [19] | Potency [13] | Potency [14] | activity change, positive = activation [15] -14.3% [at 42.5 µM] | Potency [16] | Potency [18]

CCCCCCCCS(=O)(=O)Cl
inactive: Potency [1] | Potency [2] | Potency [3] | Potency [4] | Potency [5] | Potency [6] | Potency [7] | Potency [8] | Potency [10] | Potency [11] | outcome [19] | outcome [12] | Potency [13] | Potency [14] | activity change, positive = activation [15] 7.34% | Potency [16] | Potency [17] | Potency [18]

O=[N+]([O-])c1ccc(F)cc1F
inactive: Potency [1] | Potency [2] | Potency [3] | Potency [4] | Potency [5] | Potency [6] | Potency [7] | Potency [8] | outcome [9] | Potency [11] | outcome [19] | outcome [12] | Potency [13] | activity change, positive = activation [15] 3.35% | Potency [16] | Potency [17] | Potency [18]

CC(=O)CC(C)C
inactive: Potency [1] | Potency [2] | Potency [3] | Potency [4] | Potency [5] | Potency [6] | Potency [7] | Potency [8] | Potency [10] | Potency [11] | outcome [19] | outcome [12] | Potency [13] | Potency [14] | activity change, positive = activation [15] 1.24% | Potency [16] | Potency [17] | Potency [18]

CCOC(=O)[C@H](CCc1ccccc1)N[C@@H](C)C(=O)N1[C@H](C(=O)O)C[C@@H]2CCC[C@@H]21
inactive: Potency [1] | Potency [2] | Potency [3] | Potency [4] | Potency [5] | Potency [6] | Potency [7] | Potency [8] | outcome [9] | Potency [10] | Potency [11] | outcome [19] | Potency [13] | Potency [14] | activity change, positive = activation [15] 3.92% [at 42.5 µM] | Potency [16] | Potency [17] | Potency [18]
